Test results reported in ChEMBL document CHEMBL4513146, “CO-ADD screening of Karazin Kharkiv National University (Ukraine) compounds”.
Results with a measured potency or affinity are listed apart.

How the values were obtained:
[1] = system: Staphylococcus aureus; conditions: Concentration 32 ug.mL-1;; ASSAY_TEST Inhibition of Bacterial Growth; detection method Absorption (OD600); MEDIA CAMHB; plate type 384well; NBS; CORNING #3640; time 18 hr
[2] = system: Escherichia coli; conditions: Concentration 32 ug.mL-1;; ASSAY_TEST Inhibition of Bacterial Growth; detection method Absorption (OD600); MEDIA CAMHB; plate type 384well; NBS; CORNING #3640; time 18 hr

SMILES | Inhibition [1] [%] | Inhibition [2] [%]
Cc1nnc2ccc(S(=O)(=O)N(Cc3cccc(F)c3)c3ccc(F)c(F)c3)cn12 | 0.15 | -12.6
Cc1ccc(-c2cc3c4nn(CC(=O)Nc5cccc(C)c5C)c(=O)n4ccn3n2)cc1C | 13.1 | -0.36
COc1cccc(-n2ccn3c(SCC(=O)Nc4cc(F)ccc4F)nnc3c2=O)c1 | 11.04 | -6.25
C=Cc1ccc(CN(c2ccc(F)c(F)c2)S(=O)(=O)c2cccn3cnnc23)cc1 | -2.72 | -13.7
Cc1cc2nn(CC(=O)NCc3ccccc3)c(=O)n2c(Nc2ccc(C)c(F)c2)n1 | -14.43 | -0.54
O=C(Cn1nc2c(N3CCOCC3)nccn2c1=O)NCc1cccs1 | 22.65 | 1.24
